How the values were obtained:
Assay in all cases: log2 ratio of Biotin-Ahx-Ub-VS probe labelling (fragment/DMSO); higher = less target engagement (more negative = stronger competition), active = hit call of the paper (q ≤ 0.05, log2 ratio ≤ -1)
Settings in all cases: compound concentration: 200 uM; treatment time: 3 h
USP34 = USP34 (UniProt Q70CQ2)
Method in brief: (§1)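 Average log2 ratios of fragment over vehicle were obtained by unpaired t-test from global-median-normalised Spectronaut label-free quantities. Proteins with ≥2 unique peptides were included. HEK293T lysate (495 µg per sample) was treated in triplicate with fragment at 200 µM or vehicle for 3 h, then with Biotin-Ahx-Ub-VS at 0.5 µM final for 1 h, and labelled DUBs were NeutrAvidin-enriched and run by diaPASEF LC-MS/MS.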

USP36 = target: T1, USP36 (UniProt Q9P275)
T1 sequence (whole entry): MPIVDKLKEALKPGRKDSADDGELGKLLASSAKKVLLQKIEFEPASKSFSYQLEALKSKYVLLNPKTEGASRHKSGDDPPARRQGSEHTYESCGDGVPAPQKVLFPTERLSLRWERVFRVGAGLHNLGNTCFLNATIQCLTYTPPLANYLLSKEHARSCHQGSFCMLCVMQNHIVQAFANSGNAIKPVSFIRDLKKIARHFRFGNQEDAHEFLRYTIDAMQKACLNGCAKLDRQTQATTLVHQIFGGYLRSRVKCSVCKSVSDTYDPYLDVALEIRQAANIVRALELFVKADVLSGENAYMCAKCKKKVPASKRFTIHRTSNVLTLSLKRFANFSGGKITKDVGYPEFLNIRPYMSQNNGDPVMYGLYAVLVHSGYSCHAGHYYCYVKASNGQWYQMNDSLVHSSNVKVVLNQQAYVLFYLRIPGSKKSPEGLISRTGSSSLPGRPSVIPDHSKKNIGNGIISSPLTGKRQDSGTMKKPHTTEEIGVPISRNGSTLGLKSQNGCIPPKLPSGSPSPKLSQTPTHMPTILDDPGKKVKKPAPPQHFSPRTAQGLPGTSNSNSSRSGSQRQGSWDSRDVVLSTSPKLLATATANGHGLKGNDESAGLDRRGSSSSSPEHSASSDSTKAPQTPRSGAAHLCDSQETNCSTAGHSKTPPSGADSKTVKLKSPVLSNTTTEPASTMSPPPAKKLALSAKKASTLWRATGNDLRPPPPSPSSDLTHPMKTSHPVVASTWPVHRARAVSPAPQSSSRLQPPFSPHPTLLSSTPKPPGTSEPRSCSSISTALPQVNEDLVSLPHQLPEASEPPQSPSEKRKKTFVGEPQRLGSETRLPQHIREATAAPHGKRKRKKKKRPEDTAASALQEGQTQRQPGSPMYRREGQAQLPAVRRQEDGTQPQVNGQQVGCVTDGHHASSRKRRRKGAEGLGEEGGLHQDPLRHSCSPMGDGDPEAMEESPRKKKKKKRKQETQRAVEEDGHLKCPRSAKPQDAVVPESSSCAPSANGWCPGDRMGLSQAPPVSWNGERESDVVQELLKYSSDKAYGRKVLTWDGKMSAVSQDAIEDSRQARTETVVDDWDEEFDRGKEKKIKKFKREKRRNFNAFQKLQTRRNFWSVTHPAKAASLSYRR
Method in brief: as §1

USP38 = target: T2, USP38 (UniProt Q8NB14)
T2 sequence (whole entry): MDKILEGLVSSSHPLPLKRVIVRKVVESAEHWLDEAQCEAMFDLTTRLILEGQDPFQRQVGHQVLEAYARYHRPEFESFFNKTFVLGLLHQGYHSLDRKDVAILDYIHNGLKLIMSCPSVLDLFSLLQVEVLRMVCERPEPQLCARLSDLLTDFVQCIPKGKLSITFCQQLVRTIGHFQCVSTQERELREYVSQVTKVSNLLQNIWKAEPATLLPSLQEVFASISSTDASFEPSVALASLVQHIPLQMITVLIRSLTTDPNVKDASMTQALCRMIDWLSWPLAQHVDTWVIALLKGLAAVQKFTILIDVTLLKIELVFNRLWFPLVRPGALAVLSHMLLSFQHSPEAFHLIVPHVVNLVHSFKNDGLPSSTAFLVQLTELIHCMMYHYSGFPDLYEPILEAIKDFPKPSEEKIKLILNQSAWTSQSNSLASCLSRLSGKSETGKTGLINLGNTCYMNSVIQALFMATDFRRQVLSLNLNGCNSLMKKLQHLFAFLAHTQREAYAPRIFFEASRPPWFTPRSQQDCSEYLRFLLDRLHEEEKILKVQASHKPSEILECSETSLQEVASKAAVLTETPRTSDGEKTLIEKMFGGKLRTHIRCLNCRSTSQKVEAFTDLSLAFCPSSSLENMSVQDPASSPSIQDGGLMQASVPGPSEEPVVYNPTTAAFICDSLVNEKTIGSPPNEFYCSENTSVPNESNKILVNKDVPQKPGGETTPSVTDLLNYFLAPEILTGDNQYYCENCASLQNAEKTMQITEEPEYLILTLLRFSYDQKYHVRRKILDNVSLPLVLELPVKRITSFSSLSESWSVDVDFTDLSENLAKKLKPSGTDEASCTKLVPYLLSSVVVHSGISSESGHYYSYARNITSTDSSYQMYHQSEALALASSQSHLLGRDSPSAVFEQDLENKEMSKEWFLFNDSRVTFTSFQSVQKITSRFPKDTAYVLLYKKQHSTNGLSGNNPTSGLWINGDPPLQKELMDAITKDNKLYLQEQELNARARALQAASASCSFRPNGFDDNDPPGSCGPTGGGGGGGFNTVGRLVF
Method in brief: as §1

USP39 = target: T3, USP39 (UniProt Q53GS9)
T3 sequence (whole entry): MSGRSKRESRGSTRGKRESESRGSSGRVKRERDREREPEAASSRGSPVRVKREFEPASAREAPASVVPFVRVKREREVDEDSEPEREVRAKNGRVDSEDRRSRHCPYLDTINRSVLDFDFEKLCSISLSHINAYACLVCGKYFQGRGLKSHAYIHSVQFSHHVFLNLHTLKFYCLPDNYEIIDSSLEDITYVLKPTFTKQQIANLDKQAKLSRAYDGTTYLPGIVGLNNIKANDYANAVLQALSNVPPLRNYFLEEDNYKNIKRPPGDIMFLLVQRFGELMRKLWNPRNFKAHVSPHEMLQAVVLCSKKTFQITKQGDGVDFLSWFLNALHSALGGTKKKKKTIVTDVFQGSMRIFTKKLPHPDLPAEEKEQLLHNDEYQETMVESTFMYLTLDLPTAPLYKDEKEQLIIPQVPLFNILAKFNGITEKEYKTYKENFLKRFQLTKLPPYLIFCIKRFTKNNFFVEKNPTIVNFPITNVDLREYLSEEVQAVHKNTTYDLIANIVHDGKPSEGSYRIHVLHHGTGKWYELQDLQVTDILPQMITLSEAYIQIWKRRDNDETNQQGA
Method in brief: as §1

USP4 = target: T4, USP4 (UniProt Q13107)
T4 sequence (whole entry): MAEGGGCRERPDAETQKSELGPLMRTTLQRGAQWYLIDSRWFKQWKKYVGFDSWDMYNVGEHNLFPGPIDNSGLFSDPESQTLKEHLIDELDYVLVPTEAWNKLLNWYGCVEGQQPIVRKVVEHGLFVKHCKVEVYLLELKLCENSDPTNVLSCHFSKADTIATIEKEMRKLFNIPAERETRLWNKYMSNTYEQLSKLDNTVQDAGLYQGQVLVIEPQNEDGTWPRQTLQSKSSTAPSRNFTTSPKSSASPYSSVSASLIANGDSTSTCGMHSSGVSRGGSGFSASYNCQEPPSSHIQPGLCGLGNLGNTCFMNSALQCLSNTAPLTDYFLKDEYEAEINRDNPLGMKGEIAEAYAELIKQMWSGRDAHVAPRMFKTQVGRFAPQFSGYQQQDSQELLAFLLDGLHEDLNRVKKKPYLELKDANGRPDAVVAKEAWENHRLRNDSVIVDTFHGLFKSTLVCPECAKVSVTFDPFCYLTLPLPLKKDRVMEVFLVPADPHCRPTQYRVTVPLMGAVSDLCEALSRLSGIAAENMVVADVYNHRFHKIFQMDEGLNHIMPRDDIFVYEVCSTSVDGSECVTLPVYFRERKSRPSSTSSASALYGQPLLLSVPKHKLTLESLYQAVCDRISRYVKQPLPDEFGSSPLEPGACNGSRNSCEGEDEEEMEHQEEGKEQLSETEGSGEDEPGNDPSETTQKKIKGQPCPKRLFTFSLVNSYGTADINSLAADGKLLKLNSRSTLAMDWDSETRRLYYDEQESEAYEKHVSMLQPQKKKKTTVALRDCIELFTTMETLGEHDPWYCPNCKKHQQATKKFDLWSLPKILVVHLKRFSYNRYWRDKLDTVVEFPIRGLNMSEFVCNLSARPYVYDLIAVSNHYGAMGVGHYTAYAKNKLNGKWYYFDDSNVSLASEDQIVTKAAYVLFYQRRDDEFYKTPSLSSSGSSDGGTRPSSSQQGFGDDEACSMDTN
Method in brief: as §1

Measured: log2 ratio of Biotin-Ahx-Ub-VS probe labelling

Sequence of USP34 (Q70CQ2 whole entry, the tested form may be a part): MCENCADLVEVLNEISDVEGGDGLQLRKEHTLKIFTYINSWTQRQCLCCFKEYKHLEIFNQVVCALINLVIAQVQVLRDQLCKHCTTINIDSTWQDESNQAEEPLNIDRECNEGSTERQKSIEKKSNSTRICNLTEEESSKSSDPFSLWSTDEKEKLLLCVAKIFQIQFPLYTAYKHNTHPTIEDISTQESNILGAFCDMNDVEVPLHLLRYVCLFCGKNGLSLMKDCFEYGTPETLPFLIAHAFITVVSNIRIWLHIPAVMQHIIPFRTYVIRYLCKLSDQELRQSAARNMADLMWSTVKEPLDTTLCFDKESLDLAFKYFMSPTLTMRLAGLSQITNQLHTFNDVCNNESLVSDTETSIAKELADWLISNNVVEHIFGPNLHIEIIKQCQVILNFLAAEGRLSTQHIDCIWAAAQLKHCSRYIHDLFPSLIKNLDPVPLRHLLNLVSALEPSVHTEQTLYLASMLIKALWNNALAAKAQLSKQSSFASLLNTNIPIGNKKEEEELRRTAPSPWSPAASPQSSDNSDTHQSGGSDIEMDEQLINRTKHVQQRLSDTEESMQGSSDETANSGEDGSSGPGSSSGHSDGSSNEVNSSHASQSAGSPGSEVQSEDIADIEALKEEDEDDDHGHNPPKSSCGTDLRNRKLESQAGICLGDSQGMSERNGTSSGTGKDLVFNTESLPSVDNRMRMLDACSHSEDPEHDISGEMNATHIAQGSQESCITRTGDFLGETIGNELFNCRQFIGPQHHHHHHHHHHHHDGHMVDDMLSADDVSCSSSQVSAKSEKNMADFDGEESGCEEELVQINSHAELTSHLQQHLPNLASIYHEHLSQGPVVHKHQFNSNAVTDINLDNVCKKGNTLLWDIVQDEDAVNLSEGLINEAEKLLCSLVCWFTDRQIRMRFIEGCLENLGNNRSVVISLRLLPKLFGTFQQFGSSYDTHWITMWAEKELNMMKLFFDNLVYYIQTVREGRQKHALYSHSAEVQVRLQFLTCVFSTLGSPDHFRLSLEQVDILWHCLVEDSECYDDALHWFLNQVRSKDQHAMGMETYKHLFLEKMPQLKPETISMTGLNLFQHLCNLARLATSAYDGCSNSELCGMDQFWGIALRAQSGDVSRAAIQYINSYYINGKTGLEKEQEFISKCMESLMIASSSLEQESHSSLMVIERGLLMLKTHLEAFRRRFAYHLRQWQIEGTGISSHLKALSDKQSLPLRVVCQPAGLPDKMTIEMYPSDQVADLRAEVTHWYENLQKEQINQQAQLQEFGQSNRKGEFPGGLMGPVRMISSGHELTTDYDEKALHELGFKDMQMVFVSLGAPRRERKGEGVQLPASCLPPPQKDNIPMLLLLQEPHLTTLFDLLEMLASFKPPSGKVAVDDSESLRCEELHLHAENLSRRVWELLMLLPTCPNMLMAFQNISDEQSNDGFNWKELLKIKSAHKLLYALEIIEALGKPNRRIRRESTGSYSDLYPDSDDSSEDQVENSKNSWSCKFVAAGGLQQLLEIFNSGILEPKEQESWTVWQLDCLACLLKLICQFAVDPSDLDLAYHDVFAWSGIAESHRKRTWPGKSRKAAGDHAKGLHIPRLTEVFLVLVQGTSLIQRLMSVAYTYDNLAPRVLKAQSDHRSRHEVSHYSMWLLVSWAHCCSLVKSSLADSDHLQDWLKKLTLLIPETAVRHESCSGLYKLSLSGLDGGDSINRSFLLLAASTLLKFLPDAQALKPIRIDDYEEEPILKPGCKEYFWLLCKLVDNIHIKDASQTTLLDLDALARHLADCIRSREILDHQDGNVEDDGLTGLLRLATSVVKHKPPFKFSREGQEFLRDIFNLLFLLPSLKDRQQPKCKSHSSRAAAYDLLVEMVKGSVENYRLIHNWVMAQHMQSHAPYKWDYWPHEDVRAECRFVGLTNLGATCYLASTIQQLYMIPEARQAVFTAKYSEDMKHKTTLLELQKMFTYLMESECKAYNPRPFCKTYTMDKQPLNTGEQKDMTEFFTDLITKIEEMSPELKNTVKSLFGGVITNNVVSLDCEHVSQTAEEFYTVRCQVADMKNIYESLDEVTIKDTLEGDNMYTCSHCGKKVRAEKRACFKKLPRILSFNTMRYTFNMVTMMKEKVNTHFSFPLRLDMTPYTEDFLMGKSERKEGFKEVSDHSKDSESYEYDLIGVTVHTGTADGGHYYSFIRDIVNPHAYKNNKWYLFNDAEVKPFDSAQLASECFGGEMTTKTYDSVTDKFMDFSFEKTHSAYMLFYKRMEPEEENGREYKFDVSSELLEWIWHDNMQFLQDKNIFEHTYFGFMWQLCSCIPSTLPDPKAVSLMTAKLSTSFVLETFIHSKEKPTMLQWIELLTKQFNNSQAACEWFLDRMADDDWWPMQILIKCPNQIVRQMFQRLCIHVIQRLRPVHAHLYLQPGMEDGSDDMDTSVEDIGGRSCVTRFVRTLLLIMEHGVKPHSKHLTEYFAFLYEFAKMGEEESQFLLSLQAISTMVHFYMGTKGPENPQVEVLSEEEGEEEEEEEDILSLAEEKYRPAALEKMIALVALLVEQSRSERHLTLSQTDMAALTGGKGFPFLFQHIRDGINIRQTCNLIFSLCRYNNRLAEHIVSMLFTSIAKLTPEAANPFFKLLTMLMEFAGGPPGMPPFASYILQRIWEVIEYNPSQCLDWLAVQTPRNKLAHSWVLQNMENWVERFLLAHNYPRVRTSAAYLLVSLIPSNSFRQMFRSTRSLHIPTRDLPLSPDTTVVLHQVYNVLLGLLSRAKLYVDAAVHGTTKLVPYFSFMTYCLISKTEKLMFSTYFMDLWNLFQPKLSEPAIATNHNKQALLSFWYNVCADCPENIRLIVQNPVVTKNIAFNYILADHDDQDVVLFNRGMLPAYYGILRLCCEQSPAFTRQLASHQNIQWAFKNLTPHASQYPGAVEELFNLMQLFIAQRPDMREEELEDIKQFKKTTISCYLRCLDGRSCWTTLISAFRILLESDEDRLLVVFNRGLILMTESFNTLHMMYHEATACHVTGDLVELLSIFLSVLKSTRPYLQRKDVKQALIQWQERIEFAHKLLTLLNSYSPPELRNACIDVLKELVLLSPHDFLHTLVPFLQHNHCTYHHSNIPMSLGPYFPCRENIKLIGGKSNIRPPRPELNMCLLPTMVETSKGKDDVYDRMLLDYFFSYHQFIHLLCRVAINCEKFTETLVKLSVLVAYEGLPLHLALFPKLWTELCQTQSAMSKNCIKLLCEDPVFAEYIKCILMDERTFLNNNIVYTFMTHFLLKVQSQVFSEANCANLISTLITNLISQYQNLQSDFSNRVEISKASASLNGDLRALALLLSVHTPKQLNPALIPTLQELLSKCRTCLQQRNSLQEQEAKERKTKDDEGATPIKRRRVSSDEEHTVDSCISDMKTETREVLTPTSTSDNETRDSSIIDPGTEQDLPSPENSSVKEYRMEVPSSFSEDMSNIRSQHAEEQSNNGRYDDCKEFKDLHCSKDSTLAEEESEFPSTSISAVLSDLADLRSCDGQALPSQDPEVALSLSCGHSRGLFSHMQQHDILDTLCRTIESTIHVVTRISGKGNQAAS

Cc1ccc(N(CCC#N)C(=O)CCl)cc1C
inactive: USP34 -0.0882 | USP36 -0.062 | USP38 -0.15 | USP39 0.18 | USP4 0.0498

Source: the supplement of paper PMC11732987, “Enantioselective OTUD7B fragment discovery through chemoproteomics screening and high-throughput optimisation” (Communications Chemistry, 2025)
